Records with an inconclusive call do not appear. The source made the active and inactive calls. Calls follow the shape of the dose curve; as a rule, active = well fitted inhibition curve with a large enough effect in the signal ratio, with a control signal flat; inconclusive = small, poorly fitted or top-dose-only effect, or effect the other way; inactive = flat fitted curve, though single readings scatter; the % refers to the signal ratio.
Assay: Confirmation Concentration-Response Assay for Identification of Small Molecule Antagonists of Stat Signaling Pathway
Details: SIE-bla cells, IL-6 stimulated, beta-lactamase ratio, 5 h
Excerpt: NIH Molecular Libraries Screening Centers Network [MLSCN] NIH Chemical Genomics Center [NCGC] MLSCN Grant: None NCGC Assay Overview: This assay is a retest of actives identified from the Stat signaling pathway assay (PubChem AID 446). The Stat assay is cell-based and measures Interleukin 6 (IL-6) mediated modulation of a beta-lactamase reporter gene controlled by a STAT inducible element (SIE-bla cells, Invitrogen). IL-6 is a cytokine that signals via the JAK/STAT pathway and is implicated in cancer and inflammation. SIE-bla cells are induced by IL-6 at 40 pM EC50 and inhibited by the pan JAK inhibitor, 2-(1,1-Dimethylethyl)-9-fluoro-3,6-dihydro-7H-benz[h]-imidaz[4,5-f]isoquinolin-7-one, at approximately 10 nM IC50. Plated cells were incubated overnight and on the following day, stimulated with 40 pM IL-6 for 5 hrs. The assay was stimulated with an EC50 of IL-6 to retest inhibitors of STAT signaling.
NCGC Assay Protocol Summary: Cells were trypsinized, washed in assay medium (AM, OPTI MEM with 0.5% fetal bovine serum, 0.1 mM nonessential amino acids, 1 mM sodium pyruvate, 10mM HEPES pH 7.3, 100U/ml penicillin, and 100 ug/ml streptomycin) and suspended at […] in AM. Approximately 2500 cells in 5 uL/well was dispensed into 1536-well plates and the cells were incubated overnight at 37 C. 23 nL of compound were delivered by a pin tool and 1 uL of IL-6 (40 pM final concentration in AM) was added. After plates were incubated at 37 C for 5 hrs, 1uL of detector mix (LiveBLAzerTM, Invitrogen) was added, the plates incubated at room temperature for 2.5 hrs, and fluorescence intensity at 460 and 530 nm emissions was measured at 405 nm excitation by an Envision (Perkin Elmer).

| SMILES | Potency |
| --- | --- |
| CC(C)[C@H](CO)Nc1nc(Nc2cccc(Cl)c2)c2ncn(C(C)C)c2n1 | 5.01 µM (active) |
| CCn1cnc2c(Nc3cccc(Cl)c3)nc(N[C@@H]3CCCC[C@H]3N)nc21 | 3.98 µM (active) |
| CC(C)C[C@H]1C(=O)N2CCC[C@H]2[C@]2(O)O[C@](NC(=O)[C@@H]3C=C4c5cccc6[nH]c(Br)c(c56)CC4N(C)C3)(C(C)C)C(=O)N12 (stereo partly specified) | 12.6 µM (active) |
| CC[C@@H]1CN2CCc3cc(OC)c(OC)cc3[C@H]2C[C@@H]1C[C@@H]1NCCc2cc(OC)c(OC)cc21 | 0.398 µM (active) |
| C[C@]1(C(=O)O)[C@@H]2CC[C@@H](O2)[C@@]1(C)C(=O)O | 10 µM (active) |
| COc1ccc(C[C@@H]2C(=O)N[C@H](C)C(=O)N(C)[C@@H]3C(=O)N(C)[C@@H](Cc4ccc(O)c(c4)Oc4ccc(cc4)[C@H]3O)C(=O)N[C@@H](C)C(=O)N[C@H](C)C(=O)N2C)cc1 | 0.398 µM (active) |
